From PubChem BioAssay (NCATS)
Inconclusive results are not listed. Values without a mark were called inactive. Activity calls are given as the source filed them. The call rests on the fitted dose curve; in most records, active means well fitted inhibition curve with a large enough effect; inconclusive means small, poorly fitted or top-dose-only effect; inactive means flat fitted curve, though single readings scatter.

Assay: P-glycoprotein substrates identified in KB-8-5-11 adenocarcinoma cell line, qHTS therapeutic library screen (AID 1346987); further: nearly all actives have a fitted effect of over 65% in size
Conditions: KB-8-5-11 (P-gp overexpressing) viability, CellTiter-Glo, 72 h; series mostly up to 44.5 µM; activity change, negative = cytotoxicity: at the top concentration
In short: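 Steps: plate 500 KB-8-5-11 cells/well in DMEM + 10% FCS (colchicine removed); pin compounds in dose-response; incubate 72 h, 37 degree C, 5% CO2; add CellTiter-Glo, 5 min; read luminescence.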
On the % scale 0 is the no-effect control and ±100 the full control effect; potency means the concentration at half of the fitted maximal effect.

Row | SMILES | activity change, negative = cytotoxicity | Potency | outcome
1 | CC(CN(C)C)CN1c2ccccc2S(=O)(=O)c2ccccc21 (stereo unspecified) | -21.3% |  | 
2 | C=C1CC2OC(=O)C(=C)C2C(O)/C=C(\C)CCC1O (stereo unspecified) | -2.54% |  | 
3 | CCCCCCCCCCCCCCCC(=O)OCCC1CCN(CCCN2c3ccccc3Sc3ccc(S(=O)(=O)N(C)C)cc32)CC1 | -3.38% |  | 
4 | COc1cccc(-c2cc(F)ccc2C2Cc3nc(N)nc(C)c3C(=O)N2)n1 (stereo unspecified) |  | 0.0259 µM (active) | 
5 | CCC(C)C(C(=O)OCC[N+](C)(CC)CC)c1ccccc1 (stereo unspecified) | -0.686% |  | 
6 | CC1(C)C2CC[C@]3(C)[C@H](C(=O)C=C4[C@@H]5C[C@@](C)(C(=O)O)CC[C@]5(C)CC[C@]43C)[C@@]2(C)CC[C@@H]1O[C@H]1O[C@H](C(=O)O)[C@@H](O)[C@H](O)[C@H]1O[C@@H]1O[C@H](C(=O)O)[C@@H](O)[C@H](O)[C@H]1O (stereo partly specified) | 1.15% |  | 
7 | CCC(CC)C(c1ccc(Nc2nc3ccccc3s2)cc1)n1cncn1 (stereo unspecified) |  | 23.1 µM (active) | 
8 | Cc1c(C(=O)Nc2ccc(N3CCC(N4CCOCC4)CC3)c(C#N)c2)cnn1-c1ccc(Cl)cc1 |  | 0.82 µM (active) | 
9 | CC(=O)O[C@H]1[C@H](O)C[C@@]2(C)C(CC[C@]3(C)C2CC=C2C4CC(C)(C)CC[C@]4(C(=O)O)CC[C@]23C)C1(C)C (stereo partly specified) | -29.1% [at 17.3 µM] |  | 
10 | Nc1ncnc2c1c(-c1ccc(Cl)cc1)nn2-c1cccc(-c2cnnn2Cc2cccc(-c3ccccc3)c2)c1 |  | 16.4 µM (active) | 
11 | c1cc(-c2cnn3cc(-c4ccc(N5CCNCC5)cc4)cnc23)c2cccnc2c1 |  | 5.17 µM (active) | 
12 | CCC(C)c1ccc(NC(=O)Cn2cnc3c2c(=O)n(C)c(=O)n3C)cc1 (stereo unspecified) | -19.8% |  | 
13 | COc1ccc(C2Oc3c(OC)cc(CCCO)cc3C2COC2OC(CO)C(O)C(O)C2O)cc1OC (stereo unspecified) |  |  | inactive [at 17.3 µM]
14 | CC(C)(Cc1nc(-c2ccc(O)cn2)no1)C(=O)NC1=C(C(=O)O)CCCC1 | -1.26% |  | 
15 | C[C@@H]1CC[C@]2(C(=O)O)CC[C@]3(C)C(=CCC4[C@@]5(C)CC[C@H](O)[C@](C)(C(=O)O)C5CC[C@]43C)C2[C@]1(C)O (stereo partly specified) | -4.76% [at 17.3 µM] |  | 
16 | CCCCOc1ccc(S(=O)(=O)n2c(C)nc3ccccc32)cc1 | -17.3% [at 17.3 µM] |  | 
17 | COc1cc(N2CCC(O)CC2)ccc1Nc1nc(Nc2ccccc2S(=O)(=O)C(C)C)c2[nH]cnc2n1 | -5.23% |  | 
18 | O=C(NC1CCC1)c1ccc(C#Cc2cccc(F)c2)nc1 | -11% |  | 
19 | CCCCC1CCC(c2nc(-c3ccncc3)no2)CC1 (stereo unspecified) | -24% |  | 
20 | COc1cc(/C=N\NC(=O)c2ccc3c(c2)OCO3)ccc1OCc1ccccc1 | -26.8% |  | 
21 | CN(C)C(=O)COC(=O)c1cc(-c2ccc(C3CCNCC3)cc2)c2ccc(-c3ccc(C(F)(F)F)cc3)cc2c1 |  | 18.4 µM (active) | 
22 | CCc1ccccc1OC[C@@H](O)CN[C@H]1CCCc2ccccc21 |  | 20.6 µM (active) | 
23 | CCOC(=O)c1cnn(-c2ccccc2)c1NC(=O)c1cc2nc(-c3ccco3)cc(C(F)(F)Cl)n2n1 | -0.285% |  | 
24 | CCN1CCN(Cc2ccc(NC(=O)c3ccc(C)c(Oc4ncnc5[nH]c(C)cc45)c3)cc2C(F)(F)F)CC1 |  | 20.6 µM (active) | 
25 | CC(=O)OC(C)(C)/C=C/C(=O)C(C)(O)C1C(O)CC2(C)C3CC=C(C(C)(C)C(=O)O)C(CC(=O)O)C3(C)C(=O)CC12C (stereo unspecified) | -17.2% [at 17.3 µM] |  | 
26 | C=CC(C)(C)C12CC3C(=O)N4C(CC5(C(C)(C)C=C)c6ccccc6NC45)C(=O)N3C1Nc1ccccc12 (stereo unspecified) | -12% [at 17.3 µM] |  | 
